Assay outcomes (PubChem)
The list is not random: actives were taken first. Their share in the collection is about 3.6%.
NadD inh – NadD (S. aureus) enzyme inhibition | 360,000 compounds, 0.78% hits | purified NadD enzyme, colorimetric absorbance read-out | inhibition, % at 20 µM; in the data active means inhibition above about 26%
FAS TE block – inhibitors of human fatty acid synthase thioesterase domain; P49327; recombinant FAS-TE, OMFH fluorogenic substrate, fluorescence endpoint; inhibition, % at 15 µM; 360,000 compounds, 0.67% hits; AID 602261;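 active means compounds whose normalised, plate-corrected inhibition of enzyme fluorescence in the single-dose primary screen is 50% or more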
Myeloid diff 2 – myeloid differentiation induction; ER-HoxA9 myeloid progenitors, lysozyme-GFP differentiation, flow cytometry; calls only at 10 µM; 360,000 compounds, 1% hits;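 active means normalized GFP-positive differentiation at or above the plate's own cutoff, the solvent-only control mean plus 3 SD; inconclusive means no clear call, values can overlap the other calls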;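 further: cells exposed to compound for four days before flow analysis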
CRFBP-R2 block – antagonists of CRF-binding protein/CRF-R2 receptor complex; inhibition, % at 11.8 µM; 350,000 compounds, 0.59% hits; HEK293 CRF-R2/CRF-BP, CRF-induced calcium fluorescence;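 active means inhibition of the ligand-induced calcium signal above about 50% at the single tested concentration, limit read from the data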
NRP1-CendR mod – modulators of CendR peptide binding to human neuropilin-1 | O14786 | FAM-RPARPAR peptide binding to NRP-1, fluorescence polarization | inhibition, % at 25 µM | 360,000 compounds, 0.85% hits;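 active means inhibition or corrected inhibition above about 18%, plus a signal ratio from 0.5 to 1.5, limit read from the data, passing the limit was not always enough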
Target sequence (O14786 whole entry, looked up): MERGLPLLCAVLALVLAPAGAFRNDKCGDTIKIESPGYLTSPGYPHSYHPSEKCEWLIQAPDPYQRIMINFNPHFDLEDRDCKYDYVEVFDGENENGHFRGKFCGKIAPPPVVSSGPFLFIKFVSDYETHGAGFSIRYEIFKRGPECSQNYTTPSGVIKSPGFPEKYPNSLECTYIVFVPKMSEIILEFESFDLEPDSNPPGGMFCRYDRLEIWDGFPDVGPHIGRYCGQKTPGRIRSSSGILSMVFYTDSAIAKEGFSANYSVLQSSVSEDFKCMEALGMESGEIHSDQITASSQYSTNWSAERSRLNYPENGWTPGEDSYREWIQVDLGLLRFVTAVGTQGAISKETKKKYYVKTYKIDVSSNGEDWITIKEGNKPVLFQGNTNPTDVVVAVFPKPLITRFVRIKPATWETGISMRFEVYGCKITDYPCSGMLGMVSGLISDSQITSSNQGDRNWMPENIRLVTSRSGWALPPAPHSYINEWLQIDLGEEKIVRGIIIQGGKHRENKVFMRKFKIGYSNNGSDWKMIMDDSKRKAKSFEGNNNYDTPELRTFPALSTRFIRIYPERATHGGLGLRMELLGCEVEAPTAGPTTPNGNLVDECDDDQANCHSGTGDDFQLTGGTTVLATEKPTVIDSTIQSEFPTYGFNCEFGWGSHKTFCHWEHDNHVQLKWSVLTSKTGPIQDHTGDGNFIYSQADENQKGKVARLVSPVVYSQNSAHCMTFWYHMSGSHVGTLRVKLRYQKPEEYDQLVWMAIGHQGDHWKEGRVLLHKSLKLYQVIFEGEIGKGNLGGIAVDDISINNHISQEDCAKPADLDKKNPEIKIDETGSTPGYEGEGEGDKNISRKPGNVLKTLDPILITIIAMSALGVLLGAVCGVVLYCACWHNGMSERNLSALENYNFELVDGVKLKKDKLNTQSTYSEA
Hits are given with their value; - = inactive; ? = inconclusive; . = not tested or not shown; + = active, no number.

SMILES	NadD inh	FAS TE block	Myeloid diff 2	CRFBP-R2 block	NRP1-CendR mod
Cn1c(=NC(=O)COc2ccccc2)sc2ccccc21	-	-	-	-	26
CC(c1ccccc1)N1C(=O)c2ccc(C(=O)Nc3ccc(Br)cc3C(=O)O)cc2C1=O (stereo not drawn)	-	-	-	59	-
CCC1Oc2ccccc2N(CC(=O)NCc2ccco2)C1=O (stereo not drawn)	-	-	-	-	-
CC1(C)Cc2nc3sc4c(OCc5ccccc5)ncnc4c3cc2CO1	-	-	-	-	-
CC1(C)C2CC=C(/C=N/NC(=O)c3ccccc3O)C1C2 (stereo not drawn)	-	-	-	58.6	-
S=C(Nc1ccccc1)N1CCN(C2CCCCC2)CC1	-	-	+	-	-
Cc1ccc(O)c(Cn2nnc3ccccc32)c1	-	-	-	-	-
CC(=O)N/N=C/c1cc([N+](=O)[O-])ccc1OCCOc1ccccc1	-	-	-	-	-
c1ccc2c(c1)CCN2CCN1CCc2ccccc21	-	-	-	-	-
N#CC1=C2SCN(c3ccc(F)cc3)CN2C(=O)CC1c1cccc(F)c1 (stereo not drawn)	-	-	-	-	-
O=C(O)c1cc2ncc(CCO)cn2n1	-	-	-	-	24
N/C(=N\OC(=O)CCC1CCCCC1)c1ccc([N+](=O)[O-])cc1	-	-	-	-	-
CCOC(=O)CNC(=O)/C=C/c1ccc2c(c1)OCO2	-	-	-	-	-
Cc1ccc(/C=N/NC(=O)c2nnn(-c3nonc3N)c2C)o1	-	-	-	-	20.2
Cc1ccc(Cl)c(NC(=O)CSc2cccc[n+]2[O-])c1Cl	-	-	-	-	28
CSc1ncnc2c1ncn2CCCN1CCN(c2ccccn2)CC1	-	-	-	-	-
CCCc1cc(=O)oc2cc(C)c(CN3CCCC3)c(O)c12	29.4	-	-	-	-
O=[N+]([O-])c1ccc(/C=C/C2=NN(c3ccccc3)C(c3ccco3)C2)o1 (stereo not drawn)	-	-	+	-	-
Cc1ccc2nc(-c3ccc(SCC(=O)Nc4ccc5c(c4)OCCO5)nc3)[nH]c2c1	-	-	-	-	-
CCOC(=O)c1sc2nc(CC(=O)OC)nc(NCc3ccco3)c2c1C	-	-	+	-	-
COc1cccc(CN2CC(C(=O)NCc3ccc(Cl)s3)CCC2=O)c1 (stereo not drawn)	-	-	-	63	-
CC12CC(NC(=O)N1c1cccc(C(=O)N3CCCCC3)c1)c1ccccc1O2 (stereo not drawn)	-	-	-	-	-
CN(CCC1CCOCC1)C(=O)CC1C(=O)NCCN1Cc1ccccc1F (stereo not drawn)	-	-	-	-	-
COc1ccc(/C=N/NC(=O)CSc2n[nH]c(=O)[nH]c2=O)cc1	-	-	-	-	-
COc1cc(-c2nc3cc(C)ccn3c2NC2CCCCC2)ccc1-c1ccc(C(C)=O)cc1	-	-	+	-	-
SMILES	NadD inh	FAS TE block	Myeloid diff 2	CRFBP-R2 block	NRP1-CendR mod
CC(C(=O)Nc1ccc2c(c1)OCO2)N(C)CC(=O)Nc1ccc(Cl)cc1 (stereo not drawn)	-	-	-	-	-
COCCN1CCN(C(=O)c2cc(COc3cc(C)ccc3C)on2)CC1	-	-	-	71	-
C=CCNC(=O)NC(=O)COC(=O)/C=C/c1cccc([N+](=O)[O-])c1	-	-	-	-	-
Cc1ccc(CN(C)C(=O)CCc2c[nH]c3ccccc23)o1	-	-	.	56.6	-
CN(C(=O)c1cccc(NC(=O)Cc2cccc(NC(=O)C3CCN(S(=O)(=O)c4cccc([N+](=O)[O-])c4)CC3)c2)c1)C1CC1	-	-	?	-	-
CC(=O)NS(=O)(=O)c1ccc(NC(=S)Nc2ccccc2)cc1	-	-	-	-	-
O=C1Nc2ccccc2Oc2cc([N+](=O)[O-])cc(Oc3ccccc3)c21	-	-	+	-	-
O=C1CC(N(CCc2ccccc2)C(=S)Nc2ccccc2)C(=O)N1c1ccccc1 (stereo not drawn)	-	-	-	-	-
O=C(CN1C(=O)c2ccccc2C1=O)N1CCN(C2c3ccccc3-c3ccccc32)CC1	-	56.5	-	-	-
CCCCCCCCNc1ccccc1S(=O)(=O)NCc1ccccc1	-	-	-	-	-
CCOC(=O)c1ccc2[nH]c(C)c(C)c2c1	-	-	-	-	46
Cc1ccc(C)c(S(=O)(=O)N(C)c2ccc(OC(=O)C3CCN(C(=O)Nc4ccccc4)CC3)cc2)c1	-	-	-	-	25.2
CCOC(=O)[C@]12CCCC=C1N(Cc1ccc3c(c1)OCO3)C(=O)[C@H](CC(=O)NCCCN1CCCC1=O)C2	-	-	-	.	-
CCCCNC(=O)C1(C)CCN1C(=O)c1cc2ccccc2s1 (stereo not drawn)	-	-	-	.	-
Cc1onc(-c2ccccc2Cl)c1C(=O)NC1CCCCCC1	-	-	-	-	-
Cc1nn(CCC#N)c(NC(=O)c2ccc(Cl)cc2Cl)c1P(=O)(Nc1ccc([N+](=O)[O-])cc1)N1CCOCC1 (stereo not drawn)	-	51.6	-	-	-
CC(=O)c1cc(C#N)c(Oc2ccc(Cl)cc2Cl)nc1C	-	-	-	55	-
NC(=O)c1ccc2nc(-c3ccccc3)c(-c3ccccc3)nc2c1	-	-	-	52.2	-
CCc1[nH]nc2c1C(C(C)C)C(C#N)=C(N)O2 (stereo not drawn)	-	-	-	-	20.6
C=CCN1c2ccccc2[C@]23C[C@@H](C(=O)OC)N(C(=O)C4CCC4)C2=NC(C(=O)OC)=C(C(=O)OC)[C@H]13	-	-	-	-	25
O=S1(=O)CCOCCCN1Cc1ccc(Cl)cc1	-	-	-	-	24
Cc1ccc(NC(=S)NC2CCN(Cc3ccccc3)CC2)cc1C	-	-	+	-	-
Cc1nc(-c2ccccc2)sc1C1(C)CC(c2ccc(OC(F)(F)F)cc2)=NO1 (stereo not drawn)	-	-	-	-	-
Cc1cc(N2CCN(C(c3ccccc3)c3ccccc3)CC2)n2ncnc2n1	-	54	-	-	-
NC1=NC2(CCCCC2)N(c2cccc(Cl)c2)C(N)=N1	-	-	+	-	-
SMILES	NadD inh	FAS TE block	Myeloid diff 2	CRFBP-R2 block	NRP1-CendR mod
COc1ccc(C)cc1NC(=O)C1CCN(C(=O)C2CC(=O)N(c3ccc(C)cc3)C2)CC1 (stereo not drawn)	-	-	-	-	-
c1ccc(SCCc2ccncc2)cc1	-	-	-	-	-
Cc1cc(C(=O)CN2C(=O)C3CC=CCC3C2=O)c(C)n1-c1ccccc1 (stereo not drawn)	-	-	-	-	29
Cc1c(N=Nc2c(-c3ccc([N+](=O)[O-])cc3)[nH]n(C(N)=S)c2=O)cccc1[N+](=O)[O-]	81	-	.	66	-
CN1CCN(S(=O)(=O)c2ccc(NC(=O)c3cccs3)cc2)CC1	-	-	-	-	21.9
Cc1ccn2c(c1)nc(=O)c1cc(S(=O)(=O)N3CCOCC3)ccc12	-	-	-	-	20.9
COc1ccc(N2C(=O)NC3CC2(C)Oc2ccccc23)cc1 (stereo not drawn)	-	-	-	-	-
